Assay results: PubChem BioAssay AID620 (Sanford-Burnham Center for Chemical Genomics, 2007)
The campaign covered roughly 87,000 compounds. About 360 (0.41%) were called active. The full list was thinned out, with actives kept by preference. Values without a mark were called inactive. No stated cut-off is given here; in the data, active means cytotoxicity above about 50%; inactive means the rest.

Experiment: HT1080 cell viability loss – fluorescence readout (AID 620);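 further: cells exposed to compound overnight then 4 h with Alamar Blue; 0% = vehicle DMSO and 100% = killing control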
Conditions: at 10 µM, stronger effect = higher value

SMILES | cytotoxicity
Cc1ccc(Cc2c(C)nc3nc(SCC(=O)NCc4ccco4)nn3c2C)cc1 | 69.7% (active)
Cc1nc2c(cnn2-c2ccccc2Cl)c(=O)n1-c1ccc(N2CCC(C)CC2)cc1 | 0.5%
Cn1cc(/C=N/n2cnc3sc4c(c3c2=O)CCCC4)c2ccccc21 | -0.6%
Cc1cc2c(N)cccc2nn1 | -9.9%
Cc1cc(C)cc(N(CC(=O)N2CCN(Cc3ccccc3)CC2)S(=O)(=O)c2c(C)noc2C)c1 | -0.8%
COc1ccc(OC)c(C2=Nn3c(nnc3-c3ccncc3)SC2)c1 | 2.2%
O=C1CN(C(=O)c2ccccc2)c2ccccc2N1 | 1.9%
CC(=O)c1cccc(OCC(=O)c2cc(C)n(-c3cc(C)on3)c2C)c1 | 63.5% (active)
CCOC(=O)c1[nH]c(C)c(C(=O)Nc2ccc(C)c(F)c2)c1C | -2.9%
c1ccc(CNc2nc3ccccc3[nH]2)cc1 | 4.5%
COc1ccc(OC)c(N2CC(O)=C(c3nc4ccccc4s3)C2=N)c1 | -5.7%
CCn1ncc(C2=NOC(C(=O)NCc3ccccc3)C2)c1C (stereo not drawn) | 53.9% (active)
CCN(CC)c1ccc(-c2nn3c(-c4ccccc4OC)nnc3s2)cc1 | 50.1% (active)
CCN(CC)C(=O)CSc1nc2sc(C)c(C)c2c(=O)[nH]1 | -6.3%
Cc1ccc(C2C(C#N)=C(N)Oc3n[nH]c(C)c32)cc1 (stereo not drawn) | 1.3%
COc1cc2c(C(=O)N3CCN(c4cccc(Cl)c4)CC3)cn(C)c(=O)c2cc1OC | 20.5%
Brc1ccc(-c2cn3c(n2)CCc2ccc4cccnc4c2-3)cc1 | 53.1% (active)
CC(=O)N=c1sc2ccccc2n1C | -2.3%
COc1ccc(C)c(S(=O)(=O)Nc2ccc(OCC(=O)O)cc2)c1 | -3.4%
COC(=O)c1ccccc1S(=O)(=O)C(C)(C)C | 7.6%
CCOc1ccc(CSC2=NCCN2)cc1Cl | 12.8%
CCOC(=O)CS(=O)(=O)c1nc(-c2ccc(F)cc2)cc(C(F)(F)F)n1 | 56.6% (active)
COc1ccc(Cl)cc1NC(=O)/C=C\C(=O)O | -3.8%
Cc1cc(C)n(-c2nc3ccccc3nc2N2CCOCC2)n1 | -0.9%
O=C(Nc1cc(C(F)(F)F)ccc1N1CCOCC1)c1c(F)c(F)c(F)c(F)c1F | 1.3%
c1cc2c(cc1C1CCCCC1)c1c3n2CCCNC3CCC1 (stereo not drawn) | 69.7% (active)

SMILES | cytotoxicity
CCOC(=O)c1[nH]c(C)c(C(=O)c2cc(F)ccc2F)c1C | 57.2% (active)
Cc1nnc(Sc2nc(Sc3nnc(C)s3)nc(N3CCN(C)CC3)n2)s1 | 59.7% (active)
O=C1c2[nH]nc(-c3ccccc3O)c2C(c2cccc(Cl)c2)N1Cc1ccco1 (stereo not drawn) | 3.9%
O=C1CCC(=O)N1c1ccccc1-c1ccccc1 | -0.5%
N#CC1=C(N)Oc2cc3ccccc3cc2C1c1cccs1 (stereo not drawn) | -2.7%
O=C(Nc1ccc2c(c1)OCO2)OCc1ccccc1 | 13.2%
Cc1ccc2c(c1)[C@@H]1CN(C)CC[C@@H]1N2S(=O)(=O)c1ccc(F)cc1 | 3.2%
CCNc1ccc(S(=O)(=O)C(F)(F)F)cc1NC(=O)C12CCC(CC1)C2 | 0.9%
CCc1c(C)nc2ncnn2c1NCCc1ccccc1 | -9.2%
O=S(=O)(c1ccccc1)N1c2cc(Cl)ccc2Oc2nc3ccccc3nc21 | -4.7%
Cc1cc(=O)oc2cc(OCC3CC(c4ccccc4)=NO3)ccc12 (stereo not drawn) | 8.1%
CCOc1ccc(Nc2cc(C)nc(-n3nc(C)cc3C)n2)cc1 | 50.6% (active)
CC(C)CNC(=O)C1CCN(c2ccc(S(=O)(=O)N3CCOCC3)cc2Cl)CC1 | -20.4%
CC(=O)c1c(C)[nH]c(C(=O)N2CCN(c3ncccn3)CC2)c1C | -1.6%
COC(=O)[C@H](C)NC(=O)Nc1ccc(S(N)(=O)=O)cc1 | -17.4%
CO/N=C/C(=N\Nc1ccc(OC)cc1)C(=O)c1ccc(OC)cc1 | 11.7%
Cc1ccc(NC(=O)CN(C)c2ccc(S(=O)(=O)N3CCN(C)CC3)cn2)cc1 | -4.8%
Cc1ccc(S(=O)(=O)Nc2cccc3cccnc23)cc1 | -3%
Cc1ccc2[nH]c(=O)c(-c3nc4cc(C)ccn4c3NCc3ccco3)cc2c1 | -1.5%
COc1ccccc1CC(=O)N1CCN(c2cccc(C(F)(F)F)c2)CC1 | -8.5%
COc1ccccc1NC1=NC(C)(C)N=C(N)N1 | -26.5%
Cc1cc(-n2c(C)cc(C(=O)COc3ccc4ccc(=O)oc4c3)c2C)no1 | 7.7%
CCN1CCN(c2ncc3c(n2)CC(c2ccc(OC)c(OC)c2)CC3=O)CC1 (stereo not drawn) | -13%
O=c1cc(-c2ccccc2)c2ccccc2[nH]1 | -2.5%
COc1ccc(-c2nnc3n2N=C(c2ccccc2)CS3)cc1OC | -10.6%
CCOc1ccccc1N1CC(O)=C(c2nc3ccccc3s2)C1=N | 68.7% (active)

SMILES | cytotoxicity
Cc1ccccc1C(NC(N)=O)c1ccccc1 (stereo not drawn) | 0.3%
Nc1cccc2cnccc12 | 20.7%
CCOc1ccccc1C1CC(=O)Nc2cc3c(cc21)OCCO3 (stereo not drawn) | 68.1% (active)
Nc1nonc1C(=O)NCCNCc1cc(Br)ccc1OCc1ccc(F)cc1 | 21.8%
O=C(CCn1c(=O)sc2ccccc21)NCCN1CCOCC1 | 4.4%
O=C(c1ccc(Cl)c(S(=O)(=O)NCc2ccco2)c1)N1CCN(c2ccccc2F)CC1 | 5.8%
COc1ccc(Nc2cc(C)nc(N3CCOCC3)n2)cc1 | 21.5%
COc1cccc(C2=NOC(C(=O)NCc3ccc(F)cc3)C2)c1 (stereo not drawn) | -1.1%
CCOc1ccc2nc(SCC)[nH]c2c1 | 15.4%
O=C(N/N=C/C(Br)=C\c1ccccc1)c1n[nH]c2c1CCC2 | 66.5% (active)
CN1CCN(Cc2cc(COCc3ccccc3)c3cccnc3c2O)CC1 | 43.1%
O=C(Nc1cc(C(F)(F)F)ccc1N1CCOCC1)c1ccc[n+]([O-])c1 | 8.9%
O=C(O)c1n[nH]c2c1CCCC2 | -12.7%
Cc1ccccc1-n1c(SCC(=O)N2CCN(c3ccccc3)CC2)nnc1-c1ccncc1 | -3.7%
CCCn1c(=O)c2ccccc2n2c(SCC(=O)c3cc(C)n(CC4CCCO4)c3C)nnc12 (stereo not drawn) | 6.6%
Oc1cccc2ccc(Nc3ccccn3)nc12 | 60.9% (active)
COc1cccc(C2N(c3ccccn3)C(=O)C3CCCN32)c1OC (stereo not drawn) | -9.8%
c1ccc(-n2nnnc2SCCCSc2nc3ccccc3s2)cc1 | 5.7%
Cc1occc1-c1nnc(SCC(=O)c2ccc(F)cc2)n1Cc1ccco1 | -0.9%
CCOc1ccc(N(CC(=O)Nc2ccc(C)cc2)S(=O)(=O)c2c(C)noc2C)cc1 | 3.5%
Clc1ccc2c(c1)C1=C(C(c3ccncc3)O2)C(c2ccc(Br)cc2)n2ncnc2N1 (stereo not drawn) | 50.7% (active)
COc1cccc(-c2nnc(SCC(N)=O)n2-c2ccc(Cl)cc2)c1 | -0.4%
COc1cc(C2=NOC(C(=O)NCc3ccco3)C2)cc(OC)c1OC (stereo not drawn) | 54.4% (active)
COc1cc(NC(=O)C2CCCO2)c(C(=O)O)cc1OC (stereo not drawn) | 6.7%
COc1ccc(OC)c(NC(=O)CN(c2ccc(C)cc2)S(=O)(=O)c2c(C)noc2C)c1 | 2.3%
Fc1ccc(Br)cc1C1C=C(c2ccc(Br)s2)Nc2ncnn21 (stereo not drawn) | 62.6% (active)

SMILES | cytotoxicity
CC1(C)CC(=O)C=C(NCCN2CCN(C(=O)Nc3ccc(Cl)cc3)CC2)C1 | -6.1%
CC(=O)OC(C(=O)NC1CCCCC1)c1ccc(C#N)cc1 (stereo not drawn) | -3.2%
COc1ccc(CNC(=O)c2c(N)n(CCCN3CCOCC3)c3nc4ccccc4nc23)cc1 | 15.1%
Cc1cc(C)nc(N2CCN(c3nc(C)nc4c3oc3ccccc34)CC2)n1 | -3.6%
CCn1cc(C(=O)O)c(=O)c2cnc(N3CCN(C(=O)Nc4cccc5ccccc45)CC3)nc21 | -1.8%
CCn1c(CSc2nc3ccccc3n2C)nc2ccccc21 | 27.6%
CCN(CC)c1ccc(C(=S)N2CCN(c3ccccc3)CC2)cc1 | -2.9%
COc1cc(C)nc(N2CCCC(C(=O)NC3CCC(C)CC3)C2)n1 (stereo not drawn) | -9.4%
CCNc1nc(NCC)nc(N2CC(=O)N(CC(=O)OCC)C2=N)n1 | 4.9%
Cc1ccccc1NCC(=O)N/N=C/C(Br)=C/c1ccccc1 | -17.1%
CC(C)(C)NC(=O)c1ccccc1-c1nc(-c2ccccc2Cl)no1 | -5.2%
COCCn1c(SCC#N)nnc1-c1ccccc1 | 22.4%
CCCOc1ccc2ccccc2c1/C=N/n1c(C)nnc1-n1nc(C)cc1C | 61.6% (active)
CC(=O)Nc1ccc(-c2cc(NC(C)=O)n(-c3ccccc3)n2)cc1 | -2.5%
COC(=O)N1[C@H](C)C=C[C@]1(Cc1ccccc1)C(=O)O | 90.8% (active)
CC(=O)N1CCn2c3c(c(=O)c4cc(C)ccc42)CCC31 (stereo not drawn) | -5.9%
COc1ccc([C@H]2[C@@H](C#N)[C@H](C#N)N3CCCN23)cc1 | 5.9%
O=C1NC(c2ccccc2)=C(c2nc3ccccc3s2)C(c2ccc(F)cc2)N1 (stereo not drawn) | -3.1%
Cc1c(C(=O)O)[nH]c2c1C(=O)CC(c1ccc(Cl)cc1)C2 (stereo not drawn) | -4.3%
CN(C)c1nc(NS(=O)(=O)c2ccc(Cl)cc2)nc(N(C)C)n1 | 35.3%
CNC(=O)CN1C(=O)CSc2ncccc21 | -11.8%
COc1ccc2cc3c(N)c(C(=O)N4CCCC4)sc3nc2c1 | 3.4%
Cc1ccc2[nH]c(=O)c(-c3nc4ccccn4c3NCc3ccco3)cc2c1 | -4.4%
COc1ccccc1C(=O)NC1CCCCCCC1 | 3.1%
O=C(NCc1ccc(F)cc1)C1CCN(C(=O)NCc2ccccc2)CC1 | -1%
